11 compounds from PubChem BioAssay can be followed below.

Calls of active or inactive are those of the source.

Test [1] deals with Plasmodium falciparum Sir2 (PF13_0152, Sir2A). The experiment in a line: pfSir2 binders on small-molecule microarrays, primary screen, biochemical, small-molecule microarray, 635 nm fluorescence (AID 1098).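 Also: score merges spot fluorescence intensity with its signal-to-noise ratio.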 Particulars: small-molecule microarray binding, fluorescence 635 nm; higher = more signal.
Test [2] is described as follows: small-molecule microarray binders of probe aDKK1, primary screen, biochemical, biotinylated probe, 635/667 nm fluorescence (AID 1099).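 Also: score merges 667nm spot fluorescence with signal to noise across triplicate slides; reference of the scale not given here.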 The note with it: higher = more signal.
A short description of test [3]: small-molecule microarray binders of probe aCHRDL2, primary screen, biochemical, biotinylated probe, 635/667 nm fluorescence (AID 1100). Particulars: higher = more signal.
Test [4] can be described thus: splicing luciferase reporter signal modulators, primary screen, spliceosome inhibition project, cell-based, HEK293, splice +/- reporter (AID 1101).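 Also: HEK293 cells carrying a splicing-competent luciferase reporter gene; test concentration not given here.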 Particulars: luminescence, 24 h, higher = more signal, called active from +8 up or from −8 down.
Test [5] addresses Fibroblast growth factor 10 (Homo sapiens) (UniProt O15520). The experiment in a line: FGF10 binders on small-molecule microarrays, primary screen, biochemical, small-molecule microarray, 635 nm fluorescence (AID 1102). The note with it: FGF10 binding, fluorescence 635 nm, higher = more signal.
The test system of test [6] is glycogen synthase kinase-3 (GSK3A per assay name; protocol says GSK3B). Put plainly: GSK3 binders on small-molecule microarrays, primary screen, biochemical, small-molecule microarray, 635 nm fluorescence, GSK3A (AID 1103). Also: the record names both GSK3A and GSK3B. Particulars: small-molecule microarray binding, fluorescence 635 nm; higher = more signal.
Test [7] has as its target Epidermal growth factor receptor (Homo sapiens) (UniProt P00533). The experiment in a line: EGFR binders on small-molecule microarrays, primary screen, biochemical, small-molecule microarray, 635 nm fluorescence (AID 1104).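 Also: score merges 667 nm emission intensity with spot signal to noise over triplicate slides.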 The note with it: EGFR binding, higher = more signal.
The target of test [8] is Follistatin-related protein 3 (Homo sapiens) (UniProt O95633). The experiment in a line: FSTL3 binders on small-molecule microarrays, primary screen, biochemical, small-molecule microarray, 635 nm fluorescence (AID 1105).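 Also: score merges emission near 667 nm and signal to noise per printed spot across three slides.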 Particulars: FSTL3 binding, higher = more signal.
Sequence of Follistatin-related protein 3 (Homo sapiens) (O95633 whole entry, looked up): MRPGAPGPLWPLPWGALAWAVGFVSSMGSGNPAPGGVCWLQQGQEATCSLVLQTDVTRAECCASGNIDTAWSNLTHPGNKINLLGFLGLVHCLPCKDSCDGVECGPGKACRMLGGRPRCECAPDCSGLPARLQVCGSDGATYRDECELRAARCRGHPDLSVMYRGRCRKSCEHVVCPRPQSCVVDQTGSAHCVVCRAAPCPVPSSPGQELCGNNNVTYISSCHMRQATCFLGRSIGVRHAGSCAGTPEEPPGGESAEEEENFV
For test [9], the target named is Dickkopf-related protein 1 (Homo sapiens) (UniProt O94907). The experiment in a line: DKK1 binders on small-molecule microarrays, primary screen, biochemical, small-molecule microarray, 635 nm fluorescence scan (AID 1106).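 Also: score merges emission near 667 nm with signal to noise over three replicate slides.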 The note with it: DKK1 binding, higher = more signal.
Sequence of Dickkopf-related protein 1 (Homo sapiens) (O94907 whole entry, looked up): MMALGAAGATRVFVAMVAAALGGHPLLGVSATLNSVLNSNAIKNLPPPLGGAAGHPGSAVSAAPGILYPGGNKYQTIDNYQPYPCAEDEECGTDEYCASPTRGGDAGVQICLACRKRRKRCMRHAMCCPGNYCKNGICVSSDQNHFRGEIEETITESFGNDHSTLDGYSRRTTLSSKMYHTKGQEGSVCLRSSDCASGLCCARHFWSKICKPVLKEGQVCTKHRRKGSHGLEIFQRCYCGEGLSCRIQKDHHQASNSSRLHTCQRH
Test [10] has as its system Inhibin beta A chain (activin A). Put plainly: INHBA (activin A) binders on microarrays, primary screen, biochemical, small-molecule microarray, 635 nm fluorescence scan (AID 1107).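 Also: mouse activin A protein probed at 4.33 µg/mL on printed slides; score merges bound-protein fluorescence near 667 nm with spot signal-to-noise.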 The note with it: small-molecule microarray binding, higher = more signal.

Sequence of Epidermal growth factor receptor (Homo sapiens) (P00533 whole entry, looked up): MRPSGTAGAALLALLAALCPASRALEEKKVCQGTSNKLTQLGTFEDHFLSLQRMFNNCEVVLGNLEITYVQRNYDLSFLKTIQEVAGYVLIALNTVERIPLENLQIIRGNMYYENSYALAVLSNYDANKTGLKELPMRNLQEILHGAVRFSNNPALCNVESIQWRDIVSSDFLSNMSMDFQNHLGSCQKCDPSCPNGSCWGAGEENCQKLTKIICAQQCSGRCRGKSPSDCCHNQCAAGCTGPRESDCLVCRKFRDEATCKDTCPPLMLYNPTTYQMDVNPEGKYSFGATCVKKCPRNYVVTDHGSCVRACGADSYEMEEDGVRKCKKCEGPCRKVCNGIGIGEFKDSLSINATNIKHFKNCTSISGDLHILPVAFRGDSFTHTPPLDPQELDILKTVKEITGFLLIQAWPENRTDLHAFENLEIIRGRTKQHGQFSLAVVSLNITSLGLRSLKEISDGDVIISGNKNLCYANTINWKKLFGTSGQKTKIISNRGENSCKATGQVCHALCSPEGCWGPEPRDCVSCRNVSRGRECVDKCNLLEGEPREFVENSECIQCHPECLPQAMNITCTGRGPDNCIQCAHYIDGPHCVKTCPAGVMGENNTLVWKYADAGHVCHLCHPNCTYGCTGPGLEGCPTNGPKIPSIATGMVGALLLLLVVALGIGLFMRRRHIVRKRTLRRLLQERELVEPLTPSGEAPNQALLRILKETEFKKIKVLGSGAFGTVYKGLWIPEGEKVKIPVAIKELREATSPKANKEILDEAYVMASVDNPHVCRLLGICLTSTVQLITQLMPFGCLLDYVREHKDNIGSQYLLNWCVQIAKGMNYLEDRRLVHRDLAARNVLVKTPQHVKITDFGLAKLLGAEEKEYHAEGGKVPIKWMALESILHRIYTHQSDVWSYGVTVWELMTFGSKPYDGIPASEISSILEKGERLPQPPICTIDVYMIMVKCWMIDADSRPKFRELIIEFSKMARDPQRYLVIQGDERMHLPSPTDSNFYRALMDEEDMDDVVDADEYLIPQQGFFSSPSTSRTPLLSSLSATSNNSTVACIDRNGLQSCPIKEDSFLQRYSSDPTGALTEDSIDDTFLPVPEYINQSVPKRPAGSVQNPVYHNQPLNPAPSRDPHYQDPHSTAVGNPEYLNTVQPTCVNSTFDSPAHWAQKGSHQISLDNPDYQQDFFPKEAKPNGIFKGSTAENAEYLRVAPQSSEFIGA
Sequence of Fibroblast growth factor 10 (Homo sapiens) (O15520 whole entry, looked up): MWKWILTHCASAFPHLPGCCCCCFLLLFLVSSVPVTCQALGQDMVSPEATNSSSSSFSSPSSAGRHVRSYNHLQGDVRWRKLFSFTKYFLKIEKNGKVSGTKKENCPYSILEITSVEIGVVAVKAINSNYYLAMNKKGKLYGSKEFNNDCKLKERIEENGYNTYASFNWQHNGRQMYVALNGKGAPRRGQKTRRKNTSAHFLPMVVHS

Take `COCCOC(=O)N1C(=O)[C@@]2(c3cc(C#CCCO)ccc31)[C@H](c1ccc(O)cc1)N1[C@H](c3ccccc3)[C@H](c3ccccc3)OC(=O)[C@H]1[C@@H]2C(=O)N1CCN(c2ncccn2)CC1`: the composite z-score is 1.71 in test [1]; -0.365 in [2]; -0.0062 in [3]; 1.11 in [5]; 1.31 in [6]; 0.36 in [7]. In addition, the composite z-score in test [8] worked out at 0.899; in [9], 0.417; in test [10] it was 1.29. The z-score in [4] is -0.0232 (inactive).

Take `COCCCNC(=O)[C@@H]1c2ccccc2C(=O)N(Cc2ccccc2OC)[C@H]1c1ccc(CO)cc1`: the composite z-score was 0.342 in test [1]; -0.257 in test [2]; 0.287 in [3]; 0.621 in [5]; -0.177 in test [6]; 0.238 in [7]. Moreover, the composite z-score in test [8] is 0.403; in test [9], 0.56; in test [10], 0.344. For the same compound, the z-score in [4] is -1.06 (inactive).

On to `OB1C=CCC(CCc2ccccc2)O1` (stereo not given), for which the composite z-score in [1] was 1.57; in test [2], -0.246; in test [3], 0.0796; in [5] it was -0.184; in test [6] it was -0.428; in test [7] it was 0.0835. Besides, the composite z-score in [8] was -0.544; in [9], -0.191; in test [10] it was 1.67. In test [4], the z-score was -0.817 (inactive).

On to `C=C[C@H](C)[C@@H](OC(=O)Nc1ccc(SC)cc1)c1ccc(O)c2ccccc12`, for which the composite z-score in [1] was 1.3; in test [2], -0.118; in test [3], 0.216; in [5], 1.33; in [6], 1.28; in test [7] it was 1.07. Further, the composite z-score in [8] is 1.44; in [9], 1.34; in [10], 0.482. For the same compound, the z-score in test [4] is -0.8 (inactive).

Regarding `C[N+](C)(C)CCCC[C@@H]1NC(=O)[C@@H]2C[C@H](C(=O)NCCCCCCNC(=O)CS)[C@H](c3ccc(O)cc3)N2C1=O`, the composite z-score in test [1] was 1.09; in test [2], -0.0559; in test [3], 0.492; in test [5], -0.387; in [6], -1.28; in test [7] it was -0.502. The composite z-score was -1.58 in test [8], -0.141 in [9] and -0.655 in test [10]. The z-score in test [4] was 0.00498 (inactive).

Consider `CC(CO)N1C(=O)[C@@H]2C3C(=O)OCCC/C=C\[C@H]3OC23C=CCN(CCN2CCOCC2)C(=O)[C@@H]13` (stereo not given in full), for which the composite z-score in test [1] was 0.238; in test [2], -0.412; in test [3], -0.48; in test [5], 0.516; in test [6], 0.494; in test [7], -0.493. Further, the composite z-score in test [8] stood at 0.124; in test [9], 0.281; in [10], 0.693. Besides, the z-score in test [4] was -0.669 (inactive).

Take `O=C(O)C1N=C(c2ccc(OCCCO)cc2)N(c2ccccc2)O1` (stereo not given): the composite z-score was 0.524 in test [1]; 0.187 in test [2]; 0.391 in test [3]; 1.22 in test [5]; 0.472 in test [6]; 0.327 in test [7]. Moreover, the composite z-score in test [8] is 0.285; in test [9] it was -0.0405; in test [10] it was 0.712. Further, the z-score in [4] was -0.303 (inactive).

Take `NC(=O)N1C(=O)C2C(C1=O)C1C=C(CCCO)C2C(C2CC2)N1Cc1cc2c(cc1Br)OCO2` (stereo not given): the composite z-score is -0.267 in [1]; -0.165 in test [2]; 0.32 in test [3]; -0.395 in test [5]; -0.645 in test [6]; -0.376 in test [7]. Further, the composite z-score was -0.252 in [8], -0.891 in test [9] and 0.943 in test [10]. For the same compound, in test [4], the z-score is 0.901 (inactive).

Regarding `O=C(CS)NCCCCCNC(=O)[C@@H]1C[C@@H]2C(=O)NCC(=O)N2[C@@H]1c1cccc(OCCO)c1`, the composite z-score in test [1] stood at 1.17; in test [2] it was 0.0565; in test [3], 0.21; in test [5], 0.18; in [6], 0.0776; in test [7], 0.752. The composite z-score in test [8] worked out at 0.0486; in [9] it was 0.543; in test [10], 0.501. The z-score in [4] is -1.82 (inactive).

For the compound `COc1ccc(NC(=O)O[C@H]2[C@H](OC(=O)c3cc4ccccc4[nH]3)[C@@H](OC(=O)c3cc4ccccc4[nH]3)[C@@H](OC)O[C@@H]2CO)cc1`, the composite z-score is 1.24 in test [1]; -0.0147 in test [2]; 0.358 in test [3]; 0.523 in test [5]; 0.212 in test [6]; -0.245 in test [7]. In addition, the results for the composite z-score in test [8], in test [9] and in test [10] were 0.448, -0.011 and 0.287, respectively. For the same compound, in test [4], the z-score is -1.07 (inactive).

With `CCCNC(=O)[C@@H]1c2ccccc2C(=O)N(Cc2ccccc2OC)[C@H]1c1ccc(CO)cc1`, the composite z-score in test [1] came out at 1.37; in test [2] it was 0.0051; in test [3], 0.4; in [5] it was 0.714; in test [6], 0.68; in test [7], 0.0755. For the same compound, the composite z-score in test [8] is 0.995; in test [9], 0.216; in test [10], -0.258. Besides, the z-score in test [4] is 0.233 (inactive).
